This is a sample that favours compounds with a hit; in the whole collection about 20% have one here.
CHX counter – counter-screen hit for Shiga toxin inhibitors, cycloheximide; cell reporter, cycloheximide protein synthesis inhibition counterscreen; max response, %; 12% of 300,000 active; AID 2314; in the data active = max response mostly above about 13%, no sharp cut-off; inactive = mostly below about 14%; also: read at 38.3 µM for the half of the compounds with a filed dose; 0% is about no effect
HCMV inh – blocks human cytomegalovirus replication; AID 1259415; 4.5% of 410,000 active; HFF cells, HCMV-luciferase reporter, 72 h; stronger effect = lower value; activity change, negative = inhibition, % at 57.5 µM; in the data active = activity change below about -60%; inconclusive = no clear call, values can overlap the other calls; inactive = above about -39%; also: % is scaled to controls: 0 for no effect and ±100 for the full control effect
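Steps: HFFs plated, 16 h 37C; compounds added; HCMV-luciferase added to MOI 1 PFU/cell; 72 h 37C; OneGlo reagent, 5 min room temperature; luminescence read, normalized to controls.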
Pf growth 96h – inhibits malaria parasite growth, 96 h. P. falciparum luciferase reporter growth, 96 h. Potency, µM (titrated, usually from 28.7 µM), for inactives: top-dose activity change, negative = inhibition, actives largely listed as inhibitors. 6.9% of 320,000 active. AID 504834; also: potency is read from the fitted curve at half-maximal effect; % is scaled to controls: 0 for no effect and ±100 for the full control effect
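Delayed-death screen, second-generation endpoint: infected erythrocytes, 2% hematocrit, 0.05% parasitemia final; 96 hours at 37 C, 5% CO2; luciferase detection reagent; luminescence decrease equals reduced growth.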
Pf growth 48h – inhibits P. falciparum growth in the first generation, 48 h. P. falciparum luciferase growth in erythrocytes, 48 h. Potency, µM (doses to about 28.7 µM), for inactives: at the highest dose activity change, negative = inhibition, actives largely listed as inhibitors. 5.9% of 310,000 active. AID 504832; also: potency is read from the fitted curve at half-maximal effect; % is scaled to controls: 0 for no effect and ±100 for the full control effect
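First compound was added to culture medium, then infected red cells at 0.1% parasitemia and 2% hematocrit (final). After incubation at 37 C under 5% CO2, luciferase detection reagent was dispensed and light output recorded.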
Shiga toxin inh – inhibitors of Shiga toxin in Vero cells | 9.2% of 290,000 active | Vero cells, Shiga toxin protein synthesis inhibition reporter | AID 2315 | inhibition, % at 38.7 µM; in the data active = inhibition mostly above about 28%, no sharp cut-off; inactive = mostly below about 43%; also: 0% is about no effect
The depositor's hits bear a star; i = inactive; ? = inconclusive; . = no result given; [ ] = another dose, or the depositor's remark. Unless noted, calls follow the shape of the dose curve; as a rule, active = well fitted inhibition curve with a large enough effect; inconclusive = small, poorly fitted or top-dose-only effect, or another doubt; inactive = no such curve, though single readings can be large or run the other way.

SMILES | CHX counter | HCMV inh | Pf growth 96h | Pf growth 48h | Shiga toxin inh
C1CCCC(NC2=NCCO2)CCC1 | 4.1 | . | ? | 34.3% | 9.8
CC(C)CCn1c(=O)c2sccc2n2c(CCCC(=O)NCc3ccc(F)cc3)nnc12 | . | -22.3 | . | . | .
CC(C)(C)C(C(=O)NCc1ccccc1)N1CCN(C(=O)C2CCCO2)CC1 (centres undefined) | . | -16.6 | . | . | .
COc1ccc(S(=O)(=O)N2CC(O)CC2C(=O)OCC(=O)Nc2ccc(Cl)cn2)cc1 (centres undefined) | -1.0 | 19.6 | 1.47µM* | 7.5% | -5.9
CN(C)C(=O)c1cc2cc(Br)ccc2s1 | 16.0 | ? | ? | 16.0% | 31.7
c1ccc2c(c1)SCc1c-2[nH]c2ccccc12 | 15.1* | . | . | . | 46.9*
C=CCn1c2ccccc2c(=O)c2cc(C#CC[C@@H](C)O)ccc21 | . | 211.0 | ? | 0.0% | .
CN1CCN(CCCN2c3ccccc3Sc3ccccc32)CC1 | -1.9 | . | . | . | -11.8
S=C(Nc1ccc(Cl)cc1Cl)NC1CCN(Cc2ccccc2)CC1 | 1.0 | ? | ? | ? | -4.1
CN(C)c1ccc(/C=N/N=C/c2ccccc2O)cc1 | 76.4* | -10.6 | 196.7% | 78.8% | 170.8*
CCc1c(C(=O)Nc2cc(C(=O)OC)ccc2C)csc1C | -2.1 | -30.1 | -13.7% | -28.6% | -5.3
Nc1c(C(=O)Nc2ccc(Cl)c(Cl)c2)sc2nc(-c3cccnc3)ccc12 | -1.8 | -7.4 | 10.3% | -11.8% | -4.5
COC(=O)c1ccc(C2SCC(=O)N2Cc2ccccc2)cc1 (centres undefined) | -5.4 | . | 4.3% | -21.2% | -9.1
CC[C@]1(C(=O)OC)[C@H]2C(=O)N(Cc3ccccc3)C(=O)[C@H]2[C@H]2CN=C(SCC3CC3)N21 | . | -19.9 | . | . | .
COCCNC(=O)c1cc(-c2cccc(OC)c2)on1 | 42.5* | 35.0 | 4.9% | 232.3% | 74.3*
CCCCn1c(N2CCC(Cc3ccccc3)CC2)nc2c1c(=O)[nH]c(=O)n2C | -2.9 | -28.2 | ? | 9.28µM* | -3.7
CC(C(=O)Nc1cc(C(F)(F)F)ccc1N1CCOCC1)N1C(=O)C2CCCCC2C1=O (centres undefined) | . | -4.7 | 23.2% | -8.5% | .
CC1=NN(c2ccccc2)C(=O)/C1=C/C=C/c1ccc(N(C)C)cc1 | 1.6 | 7.2 | ? | ? | -5.2
Cc1cnn(-c2cc(N/N=C/c3cccc(F)c3)ncn2)c1 | -3.6 | -16.6 | 1.85µM* | 1.2% | -9.7
COc1cc(C2c3c(oc4ccccc4c3=O)C(=O)N2c2nncs2)cc(OC)c1OC (centres undefined) | . | -11.7 | . | . | .
O=C(Cc1ccccc1[N+](=O)[O-])c1ccccc1[N+](=O)[O-] | . | -13.8 | . | . | .
Cc1ccc(NC(=O)CSc2ncc(-c3ccccc3)n2C(=O)c2ccccc2)cc1 | 27.8* | 6.3 | ? | 28.4% | 100.4*
Cc1cccc(S(=O)(=O)c2c(C)cc(C)[nH]c2=O)c1 | 29.7* | 3.9 | -13.2% | -5.0% | 27.9
COc1ccc(C2=NCC(C)n3nc4cc(C(F)(F)F)ccc4c32)cc1 (centres undefined) | . | 86.9 | . | . | .
CCCCN1CCCCC1C(=O)Nc1c(C)cccc1C (centres undefined) | . | ? | 1.5% | -1.7% | .
SMILES | CHX counter | HCMV inh | Pf growth 96h | Pf growth 48h | Shiga toxin inh
CCOc1ccc(OCC)c(NC(=O)Cn2c(C)nc3ccccc3c2=O)c1 | 13.9 | 21.9 | 1.6% | 4.5% | 20.3
C/C(=N\NC(=O)c1cc2ccccc2cc1O)c1cc2ccccc2o1 | 9.2 | 0.0 | ? | ? | 13.6
Fc1ccc(-c2nc(Nc3ccc(F)c(Cl)c3)nc3c2COc2ccccc2-3)cc1 | . | -16.7 | . | . | .
O=c1cc(N2CCCCC2)c(-c2ccccc2)nn1Cc1ccccc1Cl | -2.9 | -18.0 | 2.62µM* | 3.29µM* | -12.2
Cc1ccccc1CNC(=O)c1ccccc1SCC(=O)NCc1ccco1 | . | 5.3 | -5.5% | ? | .
O=C(CSc1ccccn1)Nc1ccc2ccccc2c1 | 52.8* | . | ? | 199.0% | 77.5*
COC(=O)c1cc(Nc2nc3ccccc3nc2NS(=O)(=O)c2ccc(C)cc2)ccc1Cl | . | -105.5* | . | . | .
COc1cc(C2NC(=O)NC(c3ccccc3)=C2C(C)=O)c(Br)c(Br)c1O (centres undefined) | -1.2 | 9.7 | 0.738µM* | 1.31µM* | .
O=C(COC(=O)c1ccccc1[N+](=O)[O-])NCCCc1ccccc1 | 37.7* | 19.3 | 28.1% | 12.4% | 70.3*
O=C(/C=C/c1ccccc1)NC(=S)Nc1ncccn1 | 25.0* | -23.3 | -2.9% | 0.2% | 51.3*
CC(NC(=O)C(=O)N1CCCCC1)C(c1cccs1)N1CCN(c2ccccc2F)CC1 (centres undefined) | 3.6 | -17.5 | 1.31µM* | ? | -2.7
O=C(Nc1ccc(-n2ccc(C(F)(F)F)n2)cc1)c1cccs1 | 44.5* | 18.0 | ? | ? | 116.9*
COc1ccccc1NS(=O)(=O)c1cccc(C(=O)NCC(c2ccc(F)cc2)N2CCOCC2)c1 (centres undefined) | . | -1.9 | ? | ? | .
CCOC(=O)c1cc2c(nc1N)CC(C)(CC)OC2 (centres undefined) | 48.6* | 84.6 | . | 121.2% | 116.5*
O=C(C1=C[C@@H](c2ccc(Br)cc2)C[C@@H](OCCCCO)O1)N1CCN(Cc2ccc3c(c2)OCO3)CC1 | 1.1 | -26.2 | 4.15µM* | 4.15µM* | 10.7
CCN(CC)C(=O)c1ccc(Nc2nnc(C)c3ccccc23)cc1 | 7.0 | -22.1 | -23.1% | -14.2% | 18.3
Cc1ccc(/C=N/NC(=O)c2ccc(Cn3cc([N+](=O)[O-])cn3)o2)cc1 | 14.9 | -25.8 | -21.6% | 18.1% | 20.5*
CCC(C(=O)c1ccc(O)cc1)c1ccccc1 (centres undefined) | -3.9 | -27.0 | 53.5% | 13.1µM* | -6.3
CCCN1C(=O)c2ccccc2NC1c1ccc(Cl)cc1 (centres undefined) | 1.4 | 42.3 | 19.8% | 13.1µM* | -3.7
Cc1ccccc1Cn1c(C)c(CNCCCc2ccccc2)c(C(=O)O)c1C | . | 12.4 | . | . | .
Cc1ccnc(NC(=O)c2ccc3c(c2)C(=O)N(CC2CCCO2)C3=O)c1 (centres undefined) | 23.7* | 40.8 | -39.0%[5.75 µM] | 21.9% | 61.7*
Clc1ccc(/C=N/Nc2nnc(Cl)c3ccccc23)cc1 | 18.1* | 118.8 | -11.0% | 331.9% | 55.0*
COc1cc2c(cc1OC)C(C(=O)Nc1ccccn1)C(c1cccnc1)N(C)C2=O (centres undefined) | -2.4 | -8.2 | 1.65µM* | -16.9% | -13.2
CC1=C(C)C(=O)C(N2CCOCC2)=CC1=O | -0.6 | -68.4* | ? | ? | 29.5
CC(=O)c1ccccc1NC(C(=O)NC1CCCCC1)C(C)C (centres undefined) | . | 6.5 | . | . | .

High-throughput results deposited in PubChem by National Center for Advancing Translational Sciences (NCATS).
